Source: PubChem
Most compounds without a hit are left out; they make up all but 2.8% or so of the library.
PAFAH1B2 inh = PAFAH1B2 enzyme inhibitors, primary screen, biochemical, fluorescence polarization, human | Platelet-activating factor acetylhydrolase IB subunit alpha2 (Homo sapiens), P68402 | recombinant PAFAH1B2, FP-rhodamine activity probe | inhibition, % at 3.39 µM | 340,000 compounds, 1.2% hits | AID 492953, 2010;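 active means inhibition above the mean of all tested compounds plus 3 SD, cut at about 24% in these data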;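 further: 0% = enzyme with DMSO and 100% = wells lacking PAFAH1B2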
DAGLB inhibitor = DAGLB lipase inhibitors, primary screen, biochemical, fluorescence, HTS; Diacylglycerol lipase-beta (Homo sapiens), Q8NCG7; HEK293T DAGLB membrane lysate, EnzChek fluorogenic substrate; inhibition, % at 5.17 µM; 340,000 compounds, 0.059% hits; AID 504411, 2011; in the data active means inhibition above about 34%;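 further: 0% = enzyme with vehicle and 100% = wells lacking enzyme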
HTRA1 inhibitor = HTRA1 serine protease inhibitors, primary screen, biochemical, fluorescence polarization, HTS; inhibition, % at 5.96 µM; 340,000 compounds, 0.5% hits; recombinant HTRA1, FP-rhodamine activity-based probe; Q92743; in the data active means inhibition above about 36%;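 further: 0% = enzyme with DMSO and 100% = wells lacking enzyme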
Target sequence (Q92743 whole entry, looked up): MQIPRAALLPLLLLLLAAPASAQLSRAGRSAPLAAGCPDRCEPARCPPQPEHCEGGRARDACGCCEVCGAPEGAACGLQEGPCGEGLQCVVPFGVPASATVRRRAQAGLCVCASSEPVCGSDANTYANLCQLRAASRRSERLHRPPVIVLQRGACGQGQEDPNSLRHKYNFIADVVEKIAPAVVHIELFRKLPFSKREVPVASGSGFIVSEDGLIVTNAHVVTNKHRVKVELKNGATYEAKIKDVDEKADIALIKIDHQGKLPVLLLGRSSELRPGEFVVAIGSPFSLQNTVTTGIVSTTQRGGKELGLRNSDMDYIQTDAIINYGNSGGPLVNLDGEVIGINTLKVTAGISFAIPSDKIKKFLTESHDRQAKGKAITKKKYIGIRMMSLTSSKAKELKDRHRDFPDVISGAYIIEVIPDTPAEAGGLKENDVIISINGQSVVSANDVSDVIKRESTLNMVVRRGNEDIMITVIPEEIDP
PAFAH2 inh = PAFAH2 enzyme inhibitors, primary screen, biochemical, fluorescence polarization, human; Platelet-activating factor acetylhydrolase 2, cytoplasmic (Homo sapiens), Q99487; recombinant PAFAH2, FP-rhodamine activity probe; inhibition, % at 3.39 µM; 340,000 compounds, 0.99% hits; AID 492956, 2010;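 active means inhibition above the mean over all tested compounds plus 3 SD, cut at about 30% in these data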;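 further: inhibitors block probe labeling of enzyme so polarization drops; 0% = enzyme with DMSO and 100% = wells lacking PAFAH2 protein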
pPAFAH FP inh = pPAFAH enzyme inhibitors, primary screen, biochemical, fluorescence polarization, human. Platelet-activating factor acetylhydrolase (Homo sapiens), Q13093. recombinant pPAFAH, FP-rhodamine probe fluorescence polarization. inhibition, % at 3.39 µM. 330,000 compounds, 1.5% hits;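 active means inhibition above the mean inhibition across the screen plus 3 SD, cut at about 25% in these data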;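 further: inhibitors block binding of the rhodamine activity-based probe so polarization drops; 0% = enzyme with DMSO and 100% = wells lacking pPAFAH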
PAFAH1B3 inh = PAFAH1B3 enzyme inhibitors, primary screen, biochemical, fluorescence polarization, human; Platelet-activating factor acetylhydrolase IB subunit alpha1 (Homo sapiens), Q15102; recombinant PAFAH1B3, FP-rhodamine probe; inhibition, % at 3.39 µM; 340,000 compounds, 0.28% hits; AID 492972, 2010;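 active means inhibition above the screen-wide average of all tested compounds plus 3 SD, cut at about 25% in these data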;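 further: 0% = enzyme with DMSO only and 100% = wells lacking PAFAH1B3 protein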
Target sequence (Q15102 whole entry, looked up): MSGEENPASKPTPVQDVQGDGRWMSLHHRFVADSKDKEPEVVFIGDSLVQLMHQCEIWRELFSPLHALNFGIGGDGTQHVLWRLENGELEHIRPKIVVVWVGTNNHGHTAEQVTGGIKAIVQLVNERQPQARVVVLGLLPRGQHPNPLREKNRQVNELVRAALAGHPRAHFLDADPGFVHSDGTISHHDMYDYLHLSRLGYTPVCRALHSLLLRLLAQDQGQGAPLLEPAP
pPAFAH confirm = pPAFAH (PLA2G7) enzyme inhibitors, confirmation, biochemical, fluorescence polarization, human; 2,300 compounds, 72% hits; inhibition, % at 3.39 µM; recombinant pPAFAH, FP-Rh probe fluorescence polarization; shares compounds with pPAFAH FP inh;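 active means mean inhibition of the triplicate above the hit cutoff set for the earlier primary screen, cut at about 25% in these data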;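 further: 0% = enzyme with DMSO and 100% = wells lacking pPAFAH enzyme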
PAFAH2 FP conf = PAFAH2 enzyme inhibitors, confirmation, biochemical, fluorescence polarization, human | shares compounds with PAFAH2 inh | recombinant PAFAH2, FP-rhodamine activity probe | inhibition, % at 3.39 µM | 2,300 compounds, 65% hits;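 active means mean inhibition over three repeats above a set limit taken from the earlier primary screen, cut at about 30% in these data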;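 further: inhibitor blocks binding of rhodamine activity probe so polarization falls; 0% = enzyme with DMSO and 100% = wells lacking PAFAH2 protein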
DAGLB inh conf = DAGLB lipase inhibitors, retest, confirmation, biochemical, fluorescence, HEK293T membranes | shares compounds with DAGLB inhibitor | 190 compounds, 73% hits | HEK293T DAGLB membrane lysate, EnzChek fluorogenic substrate | AID 504445, 2011 | inhibition, % at 5.17 µM;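 active means mean inhibition over triplicate wells above a set limit taken from the primary lipase screen, cut at about 34% in these data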;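 further: 0% = DAGLB with DMSO and 100% = wells lacking DAGLB enzyme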
HTRA1 inh conf = HTRA1 protease inhibitors, retest, confirmation, biochemical, fluorescence polarization | 1,600 compounds, 66% hits | AID 540248, 2011 | shares compounds with HTRA1 inhibitor | inhibition, % at 5.96 µM | recombinant HTRA1, FP-rhodamine activity-based probe;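 active means mean inhibition over three repeats above a set limit taken from the earlier primary screen, cut at about 37% in these data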;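 further: 0% = HTRA1 with DMSO and 100% = wells lacking HTRA1; inhibitors block probe binding so polarization drops and inhibition rises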
* = called active by the depositor; nt = no result shown.

SMILES | PAFAH1B2 inh | DAGLB inhibitor | HTRA1 inhibitor | PAFAH2 inh | pPAFAH FP inh | PAFAH1B3 inh | PAFAH2 FP conf | others
CC1CCCC(NC(=O)COC(=O)c2ccccc2[N+](=O)[O-])C1C (stereo not given) | 6.2 | -2.2 | 3.8 | 65.0* | 7.0 | 1.5 | 56.9*
Cc1ccc(NC(=O)COC(=O)/C=C/c2cccs2)c(C)c1 | 2.1 | -3.4 | -5.0 | 55.6* | 7.0 | 11.6 | 41.6*
O=C(COC(=O)CSc1ccc(F)cc1)NNC(=O)c1ccc([N+](=O)[O-])cc1 | 20.5 | 0.6 | 5.2 | 3.0 | 21.5 | 10.0 | nt
COc1cccc(/C=C/C(=O)OCC(=O)NC2CC2)c1OC | 5.2 | 1.0 | 5.1 | 68.1* | 6.4 | 16.5 | 58.0*
COC(=O)c1ccc(C2Nc3cccc4cccc(c34)N2)cc1 | -0.9 | 2.7 | 11.8 | 0.2 | 6.9 | 11.4 | nt
CCOC(=O)C1(C)C=C(Nc2ccc(O)cc2)C(=O)N1c1ccc(O)cc1 (stereo not given) | 2.5 | 3.6 | 54.9* | 7.2 | 70.1* | 8.2 | nt | pPAFAH confirm=1.5;HTRA1 inh conf=7.0
Cc1cc(O)c(/C=N/OCc2ccc(Cl)cc2Cl)c(=O)o1 | 16.8 | 2.6 | -5.6 | 85.0* | 2.1 | -1.4 | 77.0*
COc1ccc(Cl)cc1C(=O)OCC(=O)NC1CCCC(C)C1C (stereo not given) | 6.9 | -1.4 | -11.4 | 34.8* | nt | 2.8 | 25.7
COc1ccc2[nH]c3c(c2c1)CCN1C(=O)C(CC(=O)NCCc2ccccn2)C[C@H](C(=O)N2CCCCC2)[C@@]31C (stereo not given in full) | 0.8 | -0.1 | -2.6 | -3.4 | 3.2 | 1.5 | nt
Cc1nn(-c2ccccc2)c(C)c1NC(=O)COC(=O)/C=C/c1ccccc1 | 1.2 | -2.5 | -8.7 | 38.6* | 5.9 | 3.3 | 32.3*
Cc1ccc(S(=O)(=O)N2CCOCC2)cc1NC(=O)COC(=O)/C=C/c1ccc(F)cc1 | 0.3 | -2.7 | 1.4 | 52.6* | 2.4 | 4.4 | 47.2*
CC1CC1C(=O)OCC(=O)Nc1cc(S(=O)(=O)N2CCCCC2)ccc1Cl (stereo not given) | 6.6 | -1.3 | -2.1 | 72.3* | 8.2 | 7.2 | 60.2*
O=C(C1CC(=O)N(C2CCCCC2)C1)N1CCc2ccccc21 (stereo not given) | 0.6 | -1.0 | -3.5 | 9.2 | 2.6 | 1.9 | nt
CC(=O)N(c1ccccc1C)C1CCCC1 | 7.7 | 0.1 | 2.8 | -4.2 | 1.7 | 3.9 | nt
Cc1ccccc1-c1cc(C(=O)NCc2ccc3c(c2)OCO3)nn1CC1CC(c2cccc([N+](=O)[O-])c2)=NO1 (stereo not given) | 9.6 | 6.7 | -15.1 | 1.4 | 8.7 | 14.4 | nt
Cn1cnnc1SCC(=O)Nc1sc2c(c1C(N)=O)CCC2 | 13.8 | 2.3 | 8.3 | 37.8* | 34.4* | 21.8 | 11.9
CN1C(=O)N(CC(=O)N2CCN(S(=O)(=O)c3ccc(Cl)s3)CC2)C(=O)C12CCCCC2 | 6.8 | -3.7 | 2.5 | -5.9 | 0.2 | 5.9 | nt
Cc1cccc(C(=O)OCC(=O)NCCCc2ccccc2)c1O | 1.3 | -7.2 | 3.7 | -6.5 | 6.0 | 9.2 | nt
O=C(Nc1ccsc1C(=O)O)c1ccc(Cl)cc1 | 7.9 | 2.7 | -9.2 | 31.3* | -7.0 | 10.5 | 19.4
COc1ccc(-c2csc3nc(-c4ccc(C)cc4)oc(=O)c23)cc1OC | 2.6 | 2.2 | -1.9 | 6.9 | 7.9 | 10.7 | nt
Cc1cccc(C(=O)Nc2sc(C)c(-c3ccccc3)c2C#N)c1 | 1.1 | -10.8 | -46.6 | 47.2* | -0.9 | -4.1 | -1.3
c1ccc(C2[C@H]3CN(CC4CCCCC4)[C@H](c4ccccc4)C34CC2(c2cccnc2)C4)cc1 (stereo not given in full) | 2.0 | -2.4 | -49.9 | 55.7* | 4.1 | 17.3 | -2.2
N#Cc1ccccc1NC(=O)COC(=O)c1cccs1 | 4.8 | -1.3 | -2.6 | 84.1* | 4.2 | -2.0 | 62.6*
O=S(=O)(Nc1nc(-c2ccco2)c(-c2ccco2)s1)c1ccc(F)cc1F | nt | 7.5 | 4.7 | nt | nt | nt | nt
O=c1c2c(C(F)(F)F)cc(C(F)(F)F)nc2[nH]n1-c1ccccc1 | 0.0 | 19.1 | -3.1 | -0.7 | 4.6 | 5.7 | nt
SMILES | PAFAH1B2 inh | DAGLB inhibitor | HTRA1 inhibitor | PAFAH2 inh | pPAFAH FP inh | PAFAH1B3 inh | PAFAH2 FP conf | others
O=C(CN1C(=O)NC2(CCOc3ccccc32)C1=O)NCCc1ccccc1 (stereo not given) | 8.4 | 0.0 | -4.8 | 1.9 | 3.0 | 8.0 | nt
Cc1[nH]n(-c2ccccc2)c(=O)c1N=Nc1ccc2c(c1)OCCO2 | 4.7 | 4.4 | -1.7 | 12.7 | 3.7 | 9.8 | nt
CC(C)c1nc(SCC(=O)Nc2ccc(C(=O)O)cc2)c2c3c(sc2n1)CCCC3 | -6.3 | -2.7 | -6.4 | 9.0 | 5.1 | -2.0 | nt
O=c1c2cc(NC(=S)N3CCCCC3)ccc2nc2n1CCCCC2 | 3.7 | 1.7 | 1.1 | 5.3 | 7.2 | 3.5 | nt
CN(C(=O)CSc1nnc(C2CC2)n1-c1ccccc1)C1CCS(=O)(=O)C1 (stereo not given) | 3.3 | -2.5 | 5.2 | -8.6 | -0.1 | -1.1 | nt
O=C1OC(c2ccccc2)Sc2ccccc21 (stereo not given) | 4.8 | -5.5 | -3.0 | 80.8* | nt | 2.0 | 85.3*
O=C(COC(=O)c1ccc(F)cc1F)NCCC1=CCCCC1 | 2.9 | -9.2 | -7.0 | 46.5* | 17.3 | 8.2 | 30.9*
COc1ccc(NC(=O)c2ccc(-c3nn(C)c(=O)c4ccccc34)cc2)cc1 | -0.3 | 0.6 | 1.1 | 35.2* | 2.7 | 19.4 | 7.7
Cc1ccc(C(=O)Nc2nnc(CC(=O)N/N=C/c3ccc(O)c(O)c3)s2)cc1 | 14.3 | 4.8 | 47.6* | 27.8 | 50.8* | 18.6 | nt | pPAFAH confirm=87.0*;HTRA1 inh conf=64.0*
CC1CCCC(NC(=O)COC(=O)/C=C/c2ccco2)C1C (stereo not given) | -0.2 | 1.5 | 1.5 | 85.6* | 8.3 | 6.2 | 78.6*
COc1ccc(C(=O)OCC(=O)Nc2ccc(Cl)cn2)cc1 | 2.5 | -4.8 | -0.8 | 56.2* | 5.6 | 0.9 | 53.7*
Nc1nc(-c2ccccc2)c(N=Nc2ccccc2Cl)s1 | 5.1 | 64.7* | 73.1* | 4.8 | 38.9* | 15.8 | nt | pPAFAH confirm=52.7*;DAGLB inh conf=91.4*;HTRA1 inh conf=115.2*
